# Test results published in PubChem BioAssay AID1004 (SRMLSC, 2008).
# A number with no mark means an inactive call. Activity calls are given as the source filed them.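 The calls were made as follows: active = viability at 10 µM of 29.74% or lower, 3 SD below the compound median; inactive = the rest.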
# Experiment: viability of HCT116 lacking mutant beta-catenin – cell-based, DP diverse set, validation, pilot screen (AID 1004)
# Conditions: HCT116 (mutant beta-catenin deleted) viability, CellTiter-Glo, 60 h; at 10 µM; active compounds read low
row,Compound,viability
1,Nc1nc2ncc(CNc3ccc(C(=O)NC(CCC(=O)O)C(=O)O)cc3)nc2c(=O)[nH]1 (stereo not given),95.3%
2,Nc1c2c(nc3ccccc13)CCCC2,99.8%
3,C[C@@H]1C(=O)O[C@@H]2CC34C5CC(C(C)(C)C)[C@]36C(O)C(=O)O[C@@H]6O[C@@]4(C(=O)O5)[C@@]12O (stereo not given in full),72.1%
4,COC(=O)c1cc2c(s1)-c1ccccc1OC2,98%
5,CC12CC3(O)OC(O1)C1(COC(=O)c4ccccc4)[C@@H]3CC21O[C@@H]1O[C@H](CO)[C@@H](O)[C@H](O)[C@H]1O,93.9%
6,C[C@@H]1C[C@@H]([C@@H](C)CC2CC(=O)NC(=O)C2)C(=O)[C@@H](C)C1,27.8% (active)
7,O=C(c1ccc(OCCN2CCCCC2)cc1)c1c(-c2ccc(O)cc2)sc2cc(O)ccc12,86.1%
8,C=C1OC(CO)(n2cnc3c(N)ncnc32)C(O)C1O (stereo not given),95.1%
9,COc1ccc2cc1Oc1ccc(cc1)C[C@H]1c3c(cc4c(c3Oc3cc5c(cc3OC)CCN(C)[C@@H]5C2)OCO4)CCN1C,66.6%
10,Cc1ccc(Cl)c(Nc2ccccc2C(=O)O)c1Cl,98.9%
11,CCOC(=O)C(C)(C)Oc1ccc(Cl)cc1,98.7%
12,Cc1c(C)c2c(c(C)c1O)CCC(C)(COc1ccc(CC3SC(=O)NC3=O)cc1)O2 (stereo not given),92%
13,CCOC(=O)c1c(N)sc(C)c1-c1ccccc1,108%
14,O=c1c2ccccc2nc2n1CCc1c-2[nH]c2ccccc12,90.5%
15,C[C@@H]1CC[C@]2(C(=O)O)CC[C@]3(C)C(=CCC4[C@@]5(C)C[C@@H](O)[C@H](O)[C@@](C)(CO)C5[C@H](O)C[C@]43C)C2[C@H]1C (stereo not given in full),95.4%
16,CCC[C@@H]1C[C@@H](C(=O)NC(C(C)Cl)[C@H]2O[C@H](SC)[C@H](O)[C@@H](O)[C@H]2O)N(C)C1 (stereo not given in full),95.6%
17,O=c1[nH]c(=O)n(C2CCCO2)cc1F (stereo not given),94.9%
18,CCCC[C@@H](C=O)NC(=O)[C@H](CC(C)C)NC(=O)[C@H](CC(C)C)NC(C)=O,8.45% (active)
19,CN=C(NC#N)NCCSCc1nc[nH]c1C,98.3%
20,COc1ccc(CCN(C)CCCC(C#N)(c2ccc(OC)c(OC)c2)C(C)C)cc1OC (stereo not given),88.8%
21,COc1cc2c(c(OC)c1OC)-c1ccc(OC)c(=O)cc1[C@@H](NC(C)=O)CC2,39.6%
22,Cc1cc(CC(=O)O)n(C)c1C(=O)c1ccc(Cl)cc1,98.7%
23,C[C@]12CCC(=O)C=C1CC[C@@H]1[C@@H]2[C@@H](O)C[C@@]2(C)[C@H]1CC[C@]2(O)C(=O)CO,98.9%

row,Compound,viability
1,C[C@@H]1CC2C3CCC4=CC(=O)C=CC4(C)[C@@]3(F)[C@@H](O)CC2(C)[C@@]1(O)C(=O)CO (stereo not given in full),99.5%
2,COc1ccc2cc3[n+](cc2c1OC)CCc1cc2c(cc1-3)OCO2,99.8%
3,CC(C)C[C@@H](NC(=O)[C@@H](O)[C@H](N)Cc1ccccc1)C(=O)O,92.8%
4,CC[C@@]1([C@@H]2O[C@@H]([C@H]3O[C@@](O)(CO)[C@H](C)C[C@@H]3C)C[C@@H]2C)CC[C@H]([C@]2(C)CC[C@]3(C[C@H](O)[C@@H](C)[C@@H]([C@@H](C)[C@@H](OC)C(C)C(=O)O)O3)O2)O1 (stereo not given in full),93%
5,Cc1c2oc3c(C)ccc(C(=O)N[C@@H]4C(=O)N[C@H](C(C)C)C(=O)N5CCC[C@H]5C(=O)N(C)CC(=O)N(C)[C@@H](C(C)C)C(=O)O[C@@H]4C)c3nc-2c(C(=O)N[C@@H]2C(=O)N[C@H](C(C)C)C(=O)N3CCC[C@H]3C(=O)N(C)CC(=O)N(C)[C@@H](C(C)C)C(=O)O[C@@H]2C)c(N)c1=O,26% (active)
6,CC1(C)[C@@H](O[C@H]2O[C@H](C(=O)O)[C@@H](O)[C@H](O)[C@H]2O[C@@H]2O[C@H](C(=O)O)[C@@H](O)[C@H](O)[C@H]2O)CC[C@]2(C)[C@H]3C(=O)C=C4[C@@H]5C[C@@](C)(C(=O)O)CC[C@]5(C)CC[C@@]4(C)[C@]3(C)CC[C@@H]12,101%
7,CC[N+](CC)(CC)CC(=O)Nc1c(C)cccc1C,101%
8,CC(C)C[C@H]1C(=O)N2CCC[C@H]2[C@]2(O)O[C@](NC(=O)[C@@H]3C=C4c5cccc6[nH]c(Br)c(c56)C[C@H]4N(C)C3)(C(C)C)C(=O)N12,89.9%
9,C[C@H](CCC(=O)O)[C@H]1CC[C@H]2[C@@H]3CC[C@@H]4C[C@H](O)CC[C@]4(C)[C@H]3CC[C@]12C,102%
10,COC(=O)C1=C(C)NC(C)=C(C(=O)OCCNCc2ccccc2)C1c1cccc([N+](=O)[O-])c1 (stereo not given),79.3%
11,NC(=NCc1ccccc1)NC(=O)c1nc(Cl)c(N)nc1N,88.8%
12,COc1ccc(-c2cc(C(=O)O)no2)cc1,99.2%
13,COc1ccc2cc([C@H](C)C(=O)O)ccc2c1,96.8%
14,Clc1ccc2ncnc(NCc3ccc4c(c3)OCO4)c2c1,95.8%
15,COc1ccc(CCN(C)CCCN2CCc3cc(OC)c(OC)cc3CC2=O)cc1OC,102%
16,COC(=O)CCc1c(C)[nH]c(C(=O)OCc2ccccc2)c1C,100%
17,COc1ccc(Cl)cc1C(=O)NCCc1ccc(S(=O)(=O)NC(=O)NC2CCCCC2)cc1,97%
18,C[C@]12CC[C@@H]3c4ccc(O)cc4CC[C@H]3[C@@H]1CC[C@H]2O,91.1%
19,CCC(C)C(O)C(C)C(=O)C(C)/C=C(\C)CC(C)C1OC(=O)C1CC (stereo not given),107%
20,COc1ccc(C2CNC(=O)C2)cc1OC1CCCC1 (stereo not given),99.4%
21,COc1cc(CNC(=O)CCCC/C=C/C(C)C)ccc1O,95.2%
22,CC(=O)N1CCN(c2ccc(OC[C@H]3CO[C@](Cn4ccnc4)(c4ccc(Cl)cc4Cl)O3)cc2)CC1,76.8%
